Source: the supplement of paper PMC13380429

Test system: Vero E6 infected with SARS-CoV-2
Test: inhibition of SARS-CoV-2 cytopathic effect; higher = more antiviral protection, active = above 15
Details: 48 h

Row | SMILES | inhibition of SARS-CoV-2 cytopathic effect (1 nM) | inhibition of SARS-CoV-2 cytopathic effect (8.33 nM) | inhibition of SARS-CoV-2 cytopathic effect (100 nM) | inhibition of SARS-CoV-2 cytopathic effect (833.33 nM) | inhibition of SARS-CoV-2 cytopathic effect (10000 nM)
1 | Cc1c(-c2ccc(-c3ccccc3F)cc2)nc2ccc(F)cc2c1C(=O)O [brequinar] | 0.47% (inactive) | -5.34% (inactive) | -4.42% (inactive) | -4.61% (inactive) | -4.4% (inactive)
2 | O=C(COc1ccc(C(=O)c2ccccc2)cc1)NC1CCN(Cc2ccccc2)CC1 [adiporon] | -2.19% (inactive) | -0.76% (inactive) | 0.29% (inactive) | 0.19% (inactive) | -1.05% (inactive)
3 | Cc1cccc(C)c1OCC(=O)N[C@@H](Cc1ccccc1)[C@@H](O)C[C@H](Cc1ccccc1)NC(=O)[C@H](C(C)C)N1CCCNC1=O [lopinavir] | 1.3% (inactive) | 1% (inactive) | 1.43% (inactive) | 0.57% (inactive) | 12.6% (inactive)
4 | CCCCCCc1ccc(O)cc1O.Nc1c2ccccc2nc2ccccc12 [acrisorcin] | 1.59% (inactive) | 2.93% (inactive) | 1.22% (inactive) | 3.53% (inactive) | -18.5% (inactive)
5 | COc1cc(Nc2ncc3c(n2)-c2ccc(Cl)cc2C(c2c(F)cccc2OC)=NC3)ccc1C(=O)O [alisertib] | -2.11% (inactive) | 0.41% (inactive) | -2.08% (inactive) | 0.49% (inactive) | -5.87% (inactive)
6 | CN1CCCN=C1/C=C/c1cccs1 [pyrantel-pamoate] | 1.74% (inactive) | 1.39% (inactive) | 2.36% (inactive) | 0.63% (inactive) | -3.05% (inactive)
7 | COc1cccc(C(=O)CCN[C@@H](C)[C@H](O)c2ccccc2)c1 [oxyfedrine] | 0.05% (inactive) | 1.34% (inactive) | -0.45% (inactive) | 0.14% (inactive) | 1.77% (inactive)
8 | NC(Cc1ccc(I)cc1)C(=O)O (stereo in doubt) [4-iodo-L-phenylalanine] | 0.62% (inactive) | -0.66% (inactive) | 0.54% (inactive) | 0.32% (inactive) | -0.26% (inactive)
9 | O=C1C(=C(O)/C=C/c2ccc(O)cc2)C(=O)[C@@](O)([C@@H]2O[C@H](CO)[C@@H](O)[C@H](O)[C@H]2O)C(=O)[C@H]1[C@@H]1O[C@H](CO)[C@@H](O)[C@H](O)[C@H]1O | 0.73% (inactive) | -1.02% (inactive) | -0.24% (inactive) | -0.74% (inactive) | -2.44% (inactive)
10 | Nc1nc(Cl)nc2c1ncn2[C@@H]1O[C@H](CO)[C@@H](O)[C@H]1O [2-chloroadenosine] | 1.66% (inactive) | 0.54% (inactive) | -0.34% (inactive) | -0.32% (inactive) | -2.2% (inactive)
11 | CN(C)[C@@H]1C(O)=C(C(N)=O)C(=O)[C@@]2(O)C(O)=C3C(=O)c4c(O)ccc(Cl)c4[C@@](C)(O)[C@H]3C[C@@H]12 | 0.81% (inactive) | 3.66% (inactive) | 0.73% (inactive) | 1.21% (inactive) | -0.28% (inactive)
12 | C[C@H]1O[C@@H](n2cc(F)c(=O)[nH]c2=O)[C@H](O)[C@@H]1O [doxifluridine] | -2.13% (inactive) | -1.63% (inactive) | 1.63% (inactive) | -0.27% (inactive) | -0.71% (inactive)
13 | C=CCc1cc(OC)c(O)c(C(=O)NCCO)c1 [alibendol] | -1.08% (inactive) | -1.21% (inactive) | -0.53% (inactive) | 1.71% (inactive) | -2.2% (inactive)
14 | NC1=N[C@@](c2cccc(-c3cncnc3)c2)(c2ccnc(C(F)F)c2)c2cccc(F)c21 | 0.77% (inactive) | -1.06% (inactive) | -1.46% (inactive) | -0.56% (inactive) | -2.76% (inactive)
15 | CCOCC(O)COc1ccc(NC(=O)CC[S+](C)C)cc1 (stereo not given) [suplatast] | 2.01% (inactive) | -0.4% (inactive) | -0.49% (inactive) | 0.97% (inactive) | 0.31% (inactive)
16 | CN(C)CCc1ccc(O)cc1 [hordenine] | 0.04% (inactive) | -0.27% (inactive) | 0.47% (inactive) | -2.27% (inactive) | -0.68% (inactive)
17 | CC(C)[N+](C)(CCC(C(N)=O)(c1ccccc1)c1ccccc1)C(C)C [isopropamide-iodide] | 1.15% (inactive) | 1.26% (inactive) | 2.29% (inactive) | 1.52% (inactive) | 1.2% (inactive)
18 | O=C(NC1CCNCC1)[C@@H]1CC[C@@H]2CN1C(=O)N2OS(=O)(=O)O [relebactam] | 0.07% (inactive) | 1.87% (inactive) | 1.26% (inactive) | -0.84% (inactive) | -1.06% (inactive)
19 | C[S+]([O-])CCCCN=C=S (stereo not given) [sulforaphane] | -7.22% (inactive) | -6.04% (inactive) | -3.89% (inactive) | -3.35% (inactive) | 35.2% (active)

Row | SMILES | inhibition of SARS-CoV-2 cytopathic effect (1 nM) | inhibition of SARS-CoV-2 cytopathic effect (8.33 nM) | inhibition of SARS-CoV-2 cytopathic effect (100 nM) | inhibition of SARS-CoV-2 cytopathic effect (833.33 nM) | inhibition of SARS-CoV-2 cytopathic effect (10000 nM)
20 | NCC(=O)N[C@@H](CCC(N)=O)C(=O)O | 0.35% (inactive) | -1.25% (inactive) | -2.03% (inactive) | 2.57% (inactive) | -2.42% (inactive)
21 | N=C(N)c1ccc(/C=C/c2ccc(C(=N)N)cc2O)cc1 [hydroxystilbamidine] | -3.2% (inactive) | -1.76% (inactive) | -5.12% (inactive) | -3.2% (inactive) | -1.16% (inactive)
22 | C[C@@]1(O)[C@H](O)[C@@H](CO)O[C@H]1n1ccc(N)nc1=O | 5.4% (inactive) | -1.76% (inactive) | -3.15% (inactive) | -5.49% (inactive) | -2.07% (inactive)
23 | COc1ccc(C2CNC(=O)C2)cc1OC1CCCC1 (stereo not given) [rolipram] | 0.987% (inactive) | 0.267% (inactive) | -1.59% (inactive) | -0.223% (inactive) | -5.08% (inactive)
24 | O=C(c1cc2ccccc2o1)N1CCN(Cc2ccccc2)CC1 [befuraline] | -1.29% (inactive) | 1.94% (inactive) | 3.17% (inactive) | 0.64% (inactive) | -2.11% (inactive)
25 | NC(CO)(CO)CO [trometamol] | -0.18% (inactive) | -2.53% (inactive) | -0.26% (inactive) | 2.08% (inactive) | 4.11% (inactive)
26 | CN1C(=O)/C(=C2/C(=O)Nc3ccccc32)c2ccccc21 [meisoindigo] | -1.49% (inactive) | -3.61% (inactive) | -2.28% (inactive) | 1.46% (inactive) | 18.2% (active)
27 | CO[C@H]1C[C@@H]2CC[C@@H](C)[C@@](O)(O2)C(=O)C(=O)N2CCCC[C@H]2C(=O)O[C@H]([C@H](C)C[C@@H]2CC[C@H](n3cnnn3)[C@H](OC)C2)CC(=O)[C@H](C)/C=C(\C)[C@@H](O)[C@@H](OC)C(=O)[C@H](C)C[C@H](C)/C=C/C=C/C=C/1C [zotarolimus] | -1.51% (inactive) | -2.41% (inactive) | -1.68% (inactive) | -2.21% (inactive) | 1.71% (inactive)
28 | Cc1cccc(NC(=O)c2ccc(C(F)(F)F)cc2C(=O)O)n1 | 0.74% (inactive) | 0.28% (inactive) | 1.41% (inactive) | 0.88% (inactive) | 2.54% (inactive)
29 | Cc1onc(O)c1C[C@@H](N)C(=O)O (racemic) | 0.825% (inactive) | 1.39% (inactive) | 2.15% (inactive) | 2.51% (inactive) | 1.4% (inactive)
30 | COC(=O)[C@H](Cc1cccc(C(=N)N)c1)[C@@H](C)NC(=O)c1ccc(-c2cc[n+]([O-])cc2)cc1 [otamixaban] | -2.31% (inactive) | -2.54% (inactive) | -1.48% (inactive) | -0.51% (inactive) | -3.22% (inactive)
31 | CC(C)(C)CCN1C[C@@H]2[C@@H](CNC(=O)c3cc(Cl)cc(Cl)c3)[C@@H]2C1 | 2.47% (inactive) | 2.05% (inactive) | 1.76% (inactive) | 2.2% (inactive) | -10.4% (inactive)
32 | O=c1c(-c2ccccc2)c1-c1ccccc1 [diphencyprone] | -0.95% (inactive) | 0.49% (inactive) | -1.61% (inactive) | -1.95% (inactive) | 5.98% (inactive)
33 | CCCCC[C@H](O)/C=C/[C@H]1[C@H](O)CC(=O)[C@@H]1CCCCCCC(=O)O [alprostadil] | 1.09% (inactive) | 3.65% (inactive) | 0.04% (inactive) | -3.27% (inactive) | 0.55% (inactive)
34 | C[C@H]1[C@H](C)CC[C@]2(C(=O)O)CC[C@]3(C)C(=CC[C@@H]4[C@@]5(C)C[C@@H](O)[C@H](O)C(C)(C)[C@@H]5CC[C@]43C)[C@H]12 [corosolic-acid] | -3.62% (inactive) | -0.43% (inactive) | -0.51% (inactive) | -4.03% (inactive) | -1.21% (inactive)
35 | O=C(Oc1cc(S(=O)(=O)c2ccccc2)ccc1[N+](=O)[O-])c1ccc(Cl)cc1 | 0.83% (inactive) | 0.6% (inactive) | -2.99% (inactive) | -0.23% (inactive) | -0.09% (inactive)
36 | CCCCCCCCCCCCCCCCCCOP(=O)([O-])OC1CC[N+](C)(C)CC1 [perifosine] | 0.3% (inactive) | -1.34% (inactive) | -0.76% (inactive) | -1.89% (inactive) | -0.93% (inactive)
37 | NCCCNCCSP(=O)(O)O [amifostine] | 5.31% (inactive) | 3.29% (inactive) | 4.42% (inactive) | 1.87% (inactive) | 3.86% (inactive)
38 | CCCC(=O)C1CCN(c2ncnc3c2CN(C(=O)c2ccc(-c4ccccc4)cc2)CC3)CC1 | -1.91% (inactive) | -1.68% (inactive) | 2.34% (inactive) | -0.3% (inactive) | -1.38% (inactive)
